# PubChem BioAssay (Tox21)
# Results filed as inconclusive are left out. Entries that show only a call come without a potency. Active and inactive are the calls of the source. Calls follow the shape of the dose curve; as a rule, active = well fitted cell-killing curve with a large enough effect in the repeat runs (not every such curve was filed as active); inconclusive = weak or mixed curves, or effect the other way; inactive = no such curve, though single readings can be large or run the other way.
# Test: qHTS assay to identify small molecule antagonists of the estrogen related receptor signaling pathway with the pleiotropic PPARgamma coactivator (PGC) from Tox21 10K library - cell viability counter screen (AID 1224840); also: nearly all actives have a fitted effect of over 40% in size
# Conditions: PGC/ERR reporter cells viability, CellTiter-Fluor, 17.5 h; series mostly up to 92.4 µM
# Description: National Center for Advancing Translational Sciences [NCATS]
# NIH Chemical Genomics Center [NCGC]
# U.S. Environmental Protection Agency [EPA]
# National Institutes of Environmental Health Sciences [NIEHS]
# National Toxicology Program [NTP]
# U.S. Food and Drug Administration [FDA]
# Estrogen related receptors (ERRs), the first orphan nuclear receptors discovered, play an important role in the control of cellular energy metabolism. ERRs are required for high-energy production in response to the environmental challenges. The pleiotropic PPARgamma coactivator (PGC) is a major partner of ERR and a key regulator in energy homeostasis. Together they have been implicated in the etiology of metabolic disorders such as Type 2 diabetes and metabolic syndrome. ERR-alpha was also identified as an adverse marker for breast cancer progression; ERR-alpha-positive tumors have a poor prognosis. To screen and to identify environmental compounds that perturb the ERR and PGC/ERR signaling pathways could provide valuable information for potential therapeutic or preventive measures in the treatment of metabolic disease. To differentiate true PGC/ERR antagonists or agonist from cytotoxic substances, the assay is multiplexed with cell viability assay.
# Tox21 Assay Protocol Summary:
# The PGC/ERR cells were dispensed at 2,000 cells/5 ul/well in 1536-well white plates using a Multidrop dispenser. After the assay plates were incubated at a 37 C/5% CO2 incubator for 6 hours, 23 nL of compounds dissolved in DMSO, positive and negative controls or DMSO only was transferred to the assay plate by a pin tool. The plates were incubated at 37 C for 17.5 hours. 1 ul/well of CellTiter-Fluor reagent was added into the assay plates using a Flying Reagent Dispenser. After 30-minute incubation at 37 C/5% CO2, the fluorescence intensity in the plates was measured using a ViewLux plate reader.
# Potency is read from the fitted curve at half-maximal effect.
SMILES,Potency,"viability change, negative = cytotoxic"
OCCCBr,inactive,
CC(C)(C)c1cc([N+](=O)[O-])cc([N+](=O)[O-])c1O,15.3 µM (active),
CCC(Cl)CCl (stereo not given),inactive,
CN1C(=O)C(O)N=C(c2ccccc2)c2cc(Cl)ccc21 (stereo not given),inactive,
C[N+](C)(C)CCCl,inactive,
CCCCCC[N+](=O)[O-],inactive,
CCCCCCC#N,inactive,
O=C1C(=O)c2cccc3cccc1c23,inactive,
COCC(C)N(C(=O)CCl)c1c(C)csc1C (stereo not given),inactive,
CCOS(C)(=O)=O,inactive,
CC(=O)C(C)(C)C,inactive,
C=CCC1([C@H](C)CCC)C(=O)NC(=O)NC1=O,inactive,
CCCN(CC1CC1)c1c([N+](=O)[O-])cc(C(F)(F)F)cc1[N+](=O)[O-],inactive,
Brc1ccc(Oc2ccccc2)cc1,inactive,
CCCCN(N=O)C(=N)N[N+](=O)[O-],inactive,
Sc1ccccc1Cl,inactive,
N#CCc1ccccc1,inactive,
C=CC(C)=O,inactive,
O=S(=O)(O)C(F)(F)C(F)(F)C(F)(F)C(F)(F)F,inactive,
CC(=O)CCC(C)=O,inactive,

SMILES,Potency,"viability change, negative = cytotoxic"
C=CCOC(C)=O,inactive,
Nc1ccc(N=Nc2ccc(-c3ccc(N=Nc4c(S(=O)(=O)O)cc5cc(S(=O)(=O)O)c(N=Nc6ccccc6)c(O)c5c4N)cc3)cc2)c(N)c1,35.1 µM (active),
O=Cc1ccc2c(c1)OCO2,inactive,
C=CC(=O)NCNC(=O)C=C,inactive,
S=C=NCc1ccccc1,inactive,
BrCCCCBr,inactive,
CCOc1nc(F)cc2nc(S(=O)(=O)Nc3c(Cl)cccc3Cl)nn12,inactive,
CO[C@@H]1[C@H](OC(=O)NC(=O)CCl)CC[C@]2(CO2)[C@H]1[C@@]1(C)O[C@@H]1CC=C(C)C,,-8.92% [at 19 µM] (inactive)
ClCC(Br)CBr (stereo not given),inactive,
COC(N)=O,inactive,
NC(=O)C(Cl)(Cl)Cl,inactive,
C=CC(=O)OCC(C)O (stereo not given),inactive,
COC(C)(C)CCC[C@H](C)C/C=C/C(C)=C/C(=O)OC(C)C,inactive,
O=C(NC(=O)c1c(F)cccc1F)Nc1ccc(OC(F)(F)C(F)OC(F)(F)F)c(Cl)c1 (stereo not given),inactive,
CC(C)O.CC(C)O.OCCN(CCO)CCO.OCCN(CCO)CCO.[Ti],inactive,
Clc1cc(Cl)c(Cl)c(Cl)c1,inactive,
CCOP(O)OCC,inactive,
ClP(Cl)(Cl)(Cl)Cl,inactive,
c1ccc(C2CC2)c(OCC2=NCCN2)c1,inactive,
O=[N+]([O-])c1ccc(F)c([N+](=O)[O-])c1,55 µM (active),
